Changes are numbered by the printed parent chain.
Key:
Test in all cases: PBM; 200 nM protein, PBS
Settings in all cases: dsDNA, one strand shown
[1] = target: T1, SIX6 (Homo sapiens, UniProt O95475 114-200, L167I)
T1 sequence: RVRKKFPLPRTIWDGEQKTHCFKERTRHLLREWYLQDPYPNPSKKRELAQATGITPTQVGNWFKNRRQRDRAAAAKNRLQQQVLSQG

[2] = target: T2, SIX6 (Homo sapiens, UniProt O95475 114-200, L143V)
T2 sequence: T1 sequence with L30V, I54L

[3] = target: T3, SIX6 (Homo sapiens, UniProt O95475 114-200, H141N)
T3 sequence: T1 sequence with H28N, I54L

[4] = target: T4, SIX6 (Homo sapiens, UniProt O95475 114-200, T165P)
T4 sequence: T1 sequence with T52P, I54L

[5] = target: T5, SIX6 (Homo sapiens, UniProt O95475 114-200, L167M)
T5 sequence: T1 sequence with I54M

[6] = target: T6, SIX6 (Homo sapiens, UniProt O95475 114-200, L143M)
T6 sequence: T1 sequence with L30M, I54L

[7] = target: T7, SIX6 (Homo sapiens, UniProt O95475 114-200, L143I)
T7 sequence: T1 sequence with L30I, I54L

[8] = target: T8, SIX6 (Homo sapiens, UniProt O95475 114-200, T165G)
T8 sequence: T1 sequence with T52G, I54L

[9] = target: T9, SIX6 (Homo sapiens, UniProt O95475 114-200, T139Q)
T9 sequence: T1 sequence with T26Q, I54L

[10] = target: T10, SIX6 (Homo sapiens, UniProt O95475 114-200, T165A)
T10 sequence: T1 sequence with T52A, I54L

[11] = target: T11, SIX6 (Homo sapiens, UniProt O95475 114-200, L167V)
T11 sequence: T1 sequence with I54V

[12] = target: T12, SIX6 (Homo sapiens, UniProt O95475 114-200)
T12 sequence: T1 sequence with I54L

[13] = target: T13, SIX6 (Homo sapiens, UniProt O95475 114-200, T165I)
T13 sequence: T1 sequence with T52I, I54L

Sequence	binding signal [1]	binding signal [2]	binding signal [3]	binding signal [4]	binding signal [5]	binding signal [6]	binding signal [7]	binding signal [8]	binding signal [9]	binding signal [10]	binding signal [11]	binding signal [12]	binding signal [13]
ACATATCA	11.3 upbm affinity estimate (log intensity, higher = more binding, comparable within an allelic series)	10.4 upbm affinity estimate (log intensity, higher = more binding, comparable within an allelic series)	11.3 upbm affinity estimate (log intensity, higher = more binding, comparable within an allelic series)	9.99 upbm affinity estimate (log intensity, higher = more binding, comparable within an allelic series)	10.7 upbm affinity estimate (log intensity, higher = more binding, comparable within an allelic series)	11.1 upbm affinity estimate (log intensity, higher = more binding, comparable within an allelic series)	10.4 upbm affinity estimate (log intensity, higher = more binding, comparable within an allelic series)	11.3 upbm affinity estimate (log intensity, higher = more binding, comparable within an allelic series)	11.3 upbm affinity estimate (log intensity, higher = more binding, comparable within an allelic series)	11.2 upbm affinity estimate (log intensity, higher = more binding, comparable within an allelic series)	11.1 upbm affinity estimate (log intensity, higher = more binding, comparable within an allelic series)	11.1 upbm affinity estimate (log intensity, higher = more binding, comparable within an allelic series)	11.1 upbm affinity estimate (log intensity, higher = more binding, comparable within an allelic series)
AGTATCAT	11.5 upbm affinity estimate (log intensity, higher = more binding, comparable within an allelic series)	10.5 upbm affinity estimate (log intensity, higher = more binding, comparable within an allelic series)	11.5 upbm affinity estimate (log intensity, higher = more binding, comparable within an allelic series)	9.89 upbm affinity estimate (log intensity, higher = more binding, comparable within an allelic series)	10.9 upbm affinity estimate (log intensity, higher = more binding, comparable within an allelic series)	11 upbm affinity estimate (log intensity, higher = more binding, comparable within an allelic series)	10.6 upbm affinity estimate (log intensity, higher = more binding, comparable within an allelic series)	11.5 upbm affinity estimate (log intensity, higher = more binding, comparable within an allelic series)	11.4 upbm affinity estimate (log intensity, higher = more binding, comparable within an allelic series)	11.4 upbm affinity estimate (log intensity, higher = more binding, comparable within an allelic series)	11.3 upbm affinity estimate (log intensity, higher = more binding, comparable within an allelic series)	11.2 upbm affinity estimate (log intensity, higher = more binding, comparable within an allelic series)	11.2 upbm affinity estimate (log intensity, higher = more binding, comparable within an allelic series)
ATGACACC	10.7 upbm affinity estimate (log intensity, higher = more binding, comparable within an allelic series)	10.2 upbm affinity estimate (log intensity, higher = more binding, comparable within an allelic series)	11.1 upbm affinity estimate (log intensity, higher = more binding, comparable within an allelic series)	9.61 upbm affinity estimate (log intensity, higher = more binding, comparable within an allelic series)	10.1 upbm affinity estimate (log intensity, higher = more binding, comparable within an allelic series)	10.7 upbm affinity estimate (log intensity, higher = more binding, comparable within an allelic series)	10.4 upbm affinity estimate (log intensity, higher = more binding, comparable within an allelic series)	11.4 upbm affinity estimate (log intensity, higher = more binding, comparable within an allelic series)	11.3 upbm affinity estimate (log intensity, higher = more binding, comparable within an allelic series)	11.4 upbm affinity estimate (log intensity, higher = more binding, comparable within an allelic series)	10.5 upbm affinity estimate (log intensity, higher = more binding, comparable within an allelic series)	10.9 upbm affinity estimate (log intensity, higher = more binding, comparable within an allelic series)	10.9 upbm affinity estimate (log intensity, higher = more binding, comparable within an allelic series)
ATATCACA	11.3 upbm affinity estimate (log intensity, higher = more binding, comparable within an allelic series)	10.3 upbm affinity estimate (log intensity, higher = more binding, comparable within an allelic series)	11.3 upbm affinity estimate (log intensity, higher = more binding, comparable within an allelic series)	9.9 upbm affinity estimate (log intensity, higher = more binding, comparable within an allelic series)	10.7 upbm affinity estimate (log intensity, higher = more binding, comparable within an allelic series)	11 upbm affinity estimate (log intensity, higher = more binding, comparable within an allelic series)	10.4 upbm affinity estimate (log intensity, higher = more binding, comparable within an allelic series)	11.3 upbm affinity estimate (log intensity, higher = more binding, comparable within an allelic series)	11.1 upbm affinity estimate (log intensity, higher = more binding, comparable within an allelic series)	11.2 upbm affinity estimate (log intensity, higher = more binding, comparable within an allelic series)	11.1 upbm affinity estimate (log intensity, higher = more binding, comparable within an allelic series)	11 upbm affinity estimate (log intensity, higher = more binding, comparable within an allelic series)	11 upbm affinity estimate (log intensity, higher = more binding, comparable within an allelic series)
GTATGATA	11 upbm affinity estimate (log intensity, higher = more binding, comparable within an allelic series)	10.5 upbm affinity estimate (log intensity, higher = more binding, comparable within an allelic series)	11.1 upbm affinity estimate (log intensity, higher = more binding, comparable within an allelic series)	10.1 upbm affinity estimate (log intensity, higher = more binding, comparable within an allelic series)	10.6 upbm affinity estimate (log intensity, higher = more binding, comparable within an allelic series)	11 upbm affinity estimate (log intensity, higher = more binding, comparable within an allelic series)	10.5 upbm affinity estimate (log intensity, higher = more binding, comparable within an allelic series)	11.2 upbm affinity estimate (log intensity, higher = more binding, comparable within an allelic series)	11.2 upbm affinity estimate (log intensity, higher = more binding, comparable within an allelic series)	11 upbm affinity estimate (log intensity, higher = more binding, comparable within an allelic series)	10.9 upbm affinity estimate (log intensity, higher = more binding, comparable within an allelic series)	11 upbm affinity estimate (log intensity, higher = more binding, comparable within an allelic series)	10.9 upbm affinity estimate (log intensity, higher = more binding, comparable within an allelic series)
GGCGCCCA	8.76 upbm affinity estimate (log intensity, higher = more binding, comparable within an allelic series)	8.78 upbm affinity estimate (log intensity, higher = more binding, comparable within an allelic series)	8.67 upbm affinity estimate (log intensity, higher = more binding, comparable within an allelic series)	8.95 upbm affinity estimate (log intensity, higher = more binding, comparable within an allelic series)	8.83 upbm affinity estimate (log intensity, higher = more binding, comparable within an allelic series)	8.75 upbm affinity estimate (log intensity, higher = more binding, comparable within an allelic series)	8.8 upbm affinity estimate (log intensity, higher = more binding, comparable within an allelic series)	8.82 upbm affinity estimate (log intensity, higher = more binding, comparable within an allelic series)	8.81 upbm affinity estimate (log intensity, higher = more binding, comparable within an allelic series)	8.62 upbm affinity estimate (log intensity, higher = more binding, comparable within an allelic series)	8.78 upbm affinity estimate (log intensity, higher = more binding, comparable within an allelic series)	8.71 upbm affinity estimate (log intensity, higher = more binding, comparable within an allelic series)	8.73 upbm affinity estimate (log intensity, higher = more binding, comparable within an allelic series)
ACGATAGT	10.4 upbm affinity estimate (log intensity, higher = more binding, comparable within an allelic series)	10 upbm affinity estimate (log intensity, higher = more binding, comparable within an allelic series)	10.4 upbm affinity estimate (log intensity, higher = more binding, comparable within an allelic series)	9.75 upbm affinity estimate (log intensity, higher = more binding, comparable within an allelic series)			10 upbm affinity estimate (log intensity, higher = more binding, comparable within an allelic series)	10.5 upbm affinity estimate (log intensity, higher = more binding, comparable within an allelic series)	10.6 upbm affinity estimate (log intensity, higher = more binding, comparable within an allelic series)	10.4 upbm affinity estimate (log intensity, higher = more binding, comparable within an allelic series)	10.3 upbm affinity estimate (log intensity, higher = more binding, comparable within an allelic series)	10.4 upbm affinity estimate (log intensity, higher = more binding, comparable within an allelic series)	10.3 upbm affinity estimate (log intensity, higher = more binding, comparable within an allelic series)

From paper PMC11006913
